From PubChem BioAssay AID588342 (National Center for Advancing Translational Sciences (NCATS), 2011)
Among all 360,000 compounds or so, about 25,000 (6.9%) were called active. Where a call stands in place of a potency, no number is given. Not shown: some 9% with an inconclusive outcome. The call rests on the fitted dose curve; in most records, active means well fitted inhibition curve with a large enough effect; inconclusive means small, poorly fitted or top-dose-only effect; inactive means flat fitted curve, though single readings scatter. The full list was thinned out, with actives kept by preference.

The compounds below were run against Luciferin 4-monooxygenase (Photinus pyralis) (UniProt P08659) (assay: qHTS profiling assay for firefly luciferase inhibitor/activator using purifed enzyme and Km concentrations of substrates (counterscreen for miR-21 project)). Conditions: purified FLuc, luminescence inhibition; series mostly up to 57.5 µM.
How it was run: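 Purified P. pyralis luciferase, 10 nM final, with Km-level 10 uM D-luciferin and 10 uM ATP in 50 mM Tris acetate pH 7.5, 10 mM Mg acetate, 0.01% Tween-20, 0.05% BSA; 6-point qHTS titration about 60 µM downward; luminescence read.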
Further: nearly all actives have a fitted effect of over 55% in size.
Potency means the concentration at half of the fitted maximal effect.

Luciferin 4-monooxygenase (Photinus pyralis), sequence (P08659 whole entry, looked up): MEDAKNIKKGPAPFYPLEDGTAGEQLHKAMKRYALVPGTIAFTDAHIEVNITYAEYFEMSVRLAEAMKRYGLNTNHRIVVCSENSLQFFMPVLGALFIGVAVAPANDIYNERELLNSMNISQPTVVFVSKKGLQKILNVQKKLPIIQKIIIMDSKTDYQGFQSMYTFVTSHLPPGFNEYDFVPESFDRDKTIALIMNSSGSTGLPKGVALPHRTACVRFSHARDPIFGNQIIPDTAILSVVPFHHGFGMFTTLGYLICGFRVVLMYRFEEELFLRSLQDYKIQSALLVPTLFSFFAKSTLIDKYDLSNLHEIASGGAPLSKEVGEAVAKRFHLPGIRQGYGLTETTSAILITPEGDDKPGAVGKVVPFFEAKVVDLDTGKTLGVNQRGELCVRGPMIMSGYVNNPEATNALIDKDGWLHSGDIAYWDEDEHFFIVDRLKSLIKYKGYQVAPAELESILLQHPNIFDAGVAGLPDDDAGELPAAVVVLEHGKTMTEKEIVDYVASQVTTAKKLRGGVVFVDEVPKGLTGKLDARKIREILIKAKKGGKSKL

| Compound | Potency |
| --- | --- |
| O=C(CNC(=O)c1ccccc1)NCC(=O)OCC(=O)c1ccccc1 | inactive |
| O=C(/C=C/Sc1ncn[nH]1)c1ccc(Cl)cc1 | 1.9 µM (active) |
| Cn1c(SCc2nc3ccccc3s2)nnc1-c1ccc2c(c1)OCO2 | inactive |
| O=C(COc1ccccc1F)OCc1cc(=O)n2nc(C3CCCCC3)sc2n1 | inactive |
| CCOC(=O)c1ccc(NC(=O)Cn2cc(S(=O)(=O)Cc3ccccc3F)c3ccccc32)cc1 | inactive |
| O=C(Nc1ccc(Cl)cn1)c1cnn2cccnc12 | 7.57 µM (active) |
| CCOC(=O)C(Cc1ccccc1)NC(=O)CCC(=O)c1ccc(OC)cc1 (centres undefined) | inactive |
| N/C(=N\OC(=O)c1cc(-c2ccccc2)nc2ccccc12)c1ccncc1 | 21.3 µM (active) |
| COc1ccc(CNC(=O)COCc2cc(-c3cccs3)on2)cc1OC | inactive |
| COc1cc(C(=O)N(Cc2ccc(C(C)C)cc2)C2CCS(=O)(=O)C2)cc(OC)c1OC (centres undefined) | inactive |
| O=C(CSc1nc2ccccc2[nH]1)c1cccs1 | 6.75 µM (active) |
| CCc1cc(C(=O)c2ccc(OC)cc2)c(NC(=O)CN2CCN(C)CC2)s1 | inactive |
| CCOc1ccc(Nc2ncnc3scc(-c4ccc(OC)cc4)c23)cc1 | inactive |
| O=C(CN1CCSCC1)N/N=C/c1ccc(Cl)cc1 | inactive |
| Cc1ccc(N/N=C2\COC(C)(C)CC2=O)cc1 | 7.57 µM (active) |
| CCOc1ccccc1CNC(=O)c1ccc2c(c1)nc1n2CCC(C)C1 (centres undefined) | inactive |
| COc1cc(OC)cc(-c2c(-c3cccs3)c3cc(-c4ccc(OC)nc4)ccc3n2C)c1 | inactive |
| CCOC(=O)c1c(CC(C)C)csc1/N=C/C1=C(O)CCCC1=O | inactive |
| CCOC(=O)c1ccc(NC(=O)C2CCN(S(=O)(=O)c3ccc4c(c3)CCCC(=O)N4)CC2)cc1 | inactive |
| Cc1ccc(CNC(=O)CCC(=O)N2Cc3ccccc3Oc3ncccc32)cc1 | inactive |
| Cc1ccc(NC(=O)c2cc(S(=O)(=O)NCCC3=CCCCC3)ccc2F)cc1C | inactive |
| O=C(Nc1ccc2c(c1)OCO2)c1ccc(N2C(=O)c3ccccc3C2=O)cc1 | inactive |

| Compound | Potency |
| --- | --- |
| CCOc1ccccc1NC(=O)Cn1c(=O)n(Cc2ccco2)c(=O)c2sc3ccccc3c21 | inactive |
| COC(=O)CSc1nc2ccccc2c(=O)n1Cc1ccccc1 | inactive |
| Cc1ccc(NC(=S)N2CCN(c3ncccn3)CC2)cc1C | inactive |
| Cc1ccc(C(=O)Nc2nnc(C3=COCCO3)o2)cc1C | inactive |
| COc1ccc(CCNC(=O)c2cnc3sc(N4CCCCCC4)nn3c2=O)cc1OC | inactive |
| COc1ccc(NC(=O)CN(C)C(=O)CNC(=O)C2CCCCC2)cc1 | inactive |
| Cc1cccc(NC(=S)NC(=O)c2ccc(Br)o2)c1 | 19 µM (active) |
| Cc1ccc(Nc2c(-c3ccc(C)cc3)nc3cnccn23)cc1 | inactive |
| O=C(O/N=C(/c1ccccc1)c1ccncc1)c1ccccc1[N+](=O)[O-] | inactive |
| Cc1onc(-c2ccccc2)c1C(=O)N1CCN(S(=O)(=O)c2ccccc2C(F)(F)F)CC1 | inactive |
| COc1ccc(NC(=O)COCc2cc(-c3ccco3)on2)cc1 | inactive |
| COc1ccc(/C=C(\C#N)c2c[nH]c3ccccc23)cc1 | 19 µM (active) |
| COc1ccc(CN2C(=O)C(NC(=O)c3cccc(C)c3)(C(F)(F)F)N=C2c2ccccc2)cc1 (centres undefined) | inactive |
| CC(C)CCN1CCC(C)(NC(=O)c2ccccc2)C1=O (centres undefined) | inactive |
| O=C(Nc1ccnc(-c2ccncc2)n1)c1cccs1 | inactive |
| Cc1c(NC(=O)C(=O)N/N=C/c2cccs2)c(=O)n(-c2ccccc2)n1C | inactive |
| O=C(/C=C/c1cccs1)NCc1cccnc1 | inactive |
| CCn1c(CNC(=O)c2ccccc2)nnc1SCC(=O)N1CCN(c2ccccc2)CC1 | inactive |
| CN(C)c1ccc(NC(=S)N(CCc2ccccc2)C2CC(=O)N(c3c(Cl)cccc3Cl)C2=O)cc1 (centres undefined) | inactive |
| CCOc1ccccc1CNCc1c(C(=O)O)c(C)n(Cc2ccc(C)cc2)c1C | inactive |
| CCN(C(=O)COC(=O)Cc1c(F)cccc1Cl)c1c(N)n(Cc2ccccc2)c(=O)[nH]c1=O | inactive |
| COc1ccc(CC(=O)Nc2sc(Cc3ccccc3)c(C)c2C(N)=O)cc1 | inactive |

| Compound | Potency |
| --- | --- |
| COc1ccc(S(=O)(=O)N2CCOC23CCN(S(=O)(=O)c2ccc([N+](=O)[O-])cc2)CC3)cc1 | inactive |
| CCOC(=O)c1c(/N=C/C2C(=O)CC(C)(C)CC2=O)sc(C)c1C | inactive |
| C=CCN(CC=C)C(=O)CN1C(=O)c2ccccc2C1=O | inactive |
| CC(C)CCN(C(=O)Nc1ccc(Cl)c(Cl)c1)C(C)c1cccs1 (centres undefined) | inactive |
| O=C(CN1C2=NCCN2c2ccccc21)c1cccs1 | inactive |
| CCOC(=O)Cn1c(=O)n(C2CCCCC2)c2nc(-c3cccc(OC)c3)nc(C(N)=O)c21 | inactive |
| COc1ccc(-c2nc3ccccc3o2)cc1NC(=O)c1cc([N+](=O)[O-])ccc1N1CCOCC1 | inactive |
| CCN(C(=O)Cn1c(=O)nc(-c2ccccc2)c2cc(Cl)ccc21)c1cccc(C)c1 | inactive |
| CCCNC(=O)c1ccccc1NC(=O)CSCc1ccc(OC)cc1 | inactive |
| CC(=O)N/C(=C/c1ccc(Cl)cc1)C(=O)NCCc1c[nH]c2ccccc12 | inactive |
| C=C(C)CNc1cc(S(=O)(=O)N2CCOCC2)ccc1Oc1ccccc1 | inactive |
| CC(C)(C)OC(=O)N1CCC(c2c(C(=O)Nc3ccc4c(c3)OCO4)cnn2-c2ccccc2)CC1 | inactive |
| O=C(N/N=C/c1ccco1)c1csc2c1CCCC2 | 15.1 µM (active) |
| CCC(=O)Nc1ccc(-c2ccc(N3CCCCC3)nn2)cc1 | 12 µM (active) |
| Cc1ccnc(NC(=O)CCCOc2ccccc2)c1 | inactive |
| CCC(C(=O)OCC(=O)Nc1ccc(C(=O)Nc2ccc(OC)cc2)cc1)c1ccccc1 (centres undefined) | inactive |
| O=[N+]([O-])c1ccc2c(c1)C(N1CCOCC1)/C(=C/C1(O)CCCCC1)O2 (centres undefined) | inactive |
| CC(C)(C)c1ccc(/C=C/C(=O)Nc2ncccn2)cc1 | 4.78 µM (active) |
| Cn1c(=O)[nH]c(=O)c2c1nc(NCCc1ccccc1)n2Cc1ccc(F)cc1 | inactive |
| COc1cc(Cl)c(C)cc1NC(=O)CSc1nnc(-c2ccco2)n1CC(C)C | inactive |
